# Shown are actives, neighbours in structure and some others; about 3.8% of the full set was active somewhere.
# 697 NFkB inh: inhibitors of PMA/ionomycin-induced NF-kB reporter, 697 cells, primary screen, B-cell NF-kB inhibitor project, cell-based, luminescence, uHTS. 697 B-cell NF-kB luciferase reporter, 16 h. inhibition, % at 4 µM. actives 0.33% (n = 330,000). AID 435022, 2010; in the data active = inhibition above about 35%
# Mdm2 MdmX PPI: inhibitors of human Mdm2-MdmX association, primary screen, cell-based, luminescence, split luciferase, SaOS-2, uHTS; Protein Mdm4 (Homo sapiens) + E3 ubiquitin-protein ligase Mdm2 (Homo sapiens), …; SaOS-2 split-luciferase Mdm2/MdmX complementation; inhibition, % at 8 µM; actives 3% (n = 330,000); AID 485346, 2010;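 active = inhibition of at least 50% at 8 µM in the primary screen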
# Target sequence (O15151 whole entry, looked up): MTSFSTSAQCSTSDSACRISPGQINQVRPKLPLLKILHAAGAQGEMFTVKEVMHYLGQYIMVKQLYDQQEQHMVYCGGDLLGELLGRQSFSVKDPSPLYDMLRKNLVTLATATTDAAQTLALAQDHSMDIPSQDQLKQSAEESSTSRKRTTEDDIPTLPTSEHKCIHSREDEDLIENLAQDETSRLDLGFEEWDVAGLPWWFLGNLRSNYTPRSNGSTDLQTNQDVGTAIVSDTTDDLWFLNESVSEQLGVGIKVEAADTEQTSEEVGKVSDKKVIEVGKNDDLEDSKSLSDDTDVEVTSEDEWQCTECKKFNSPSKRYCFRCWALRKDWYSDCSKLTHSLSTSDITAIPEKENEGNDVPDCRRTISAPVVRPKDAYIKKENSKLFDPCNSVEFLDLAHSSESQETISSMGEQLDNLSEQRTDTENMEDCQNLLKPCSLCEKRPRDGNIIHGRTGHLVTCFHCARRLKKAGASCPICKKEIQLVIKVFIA
# Target sequence (Q00987 whole entry, looked up): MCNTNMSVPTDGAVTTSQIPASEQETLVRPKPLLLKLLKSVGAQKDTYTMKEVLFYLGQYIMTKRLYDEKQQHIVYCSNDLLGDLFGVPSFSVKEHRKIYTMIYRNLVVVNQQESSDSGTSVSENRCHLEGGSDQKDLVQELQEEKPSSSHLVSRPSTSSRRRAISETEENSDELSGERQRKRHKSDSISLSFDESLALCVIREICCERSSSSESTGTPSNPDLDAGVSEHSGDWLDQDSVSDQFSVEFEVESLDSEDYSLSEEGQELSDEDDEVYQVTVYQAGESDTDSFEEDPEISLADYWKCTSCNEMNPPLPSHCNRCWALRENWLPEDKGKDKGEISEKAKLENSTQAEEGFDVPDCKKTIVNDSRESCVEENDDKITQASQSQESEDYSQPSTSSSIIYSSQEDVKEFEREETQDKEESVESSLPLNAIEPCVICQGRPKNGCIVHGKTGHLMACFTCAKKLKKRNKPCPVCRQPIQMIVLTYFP
# Gli-Sufu antag: Gli-Sufu pathway antagonists, primary screen, luciferase luminescence, Sufu-KO-LIGHT cells, uHTS; Sufu-KO-LIGHT fibroblasts, Gli luciferase reporter luminescence; actives 0.74% (n = 340,000); inhibition, % at 5 µM; AID 588413, 2011;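 active = inhibition above about 55%, limit read from the data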
# Jurkat NFkB inh: inhibitors of induced NF-kB luciferase reporter, primary screen, TCR NF-kB activation inhibitor project, cell-based, luminescence, uHTS; actives 0.53% (n = 330,000); AID 435003, 2010; Jurkat, PMA/ionomycin-induced NF-kB luciferase reporter; inhibition, % at 4 µM; in the data active = inhibition above about 50%
# Shn3 inh set2: reduction of Shn3 3'UTR firefly luciferase signal, primary screen, Schnurri-3 inhibitor project, cell-based, Clone20 osteoblasts, set 2. inhibition, % at 12.5 µM. Clone20 osteoblast Shn3 3'UTR firefly luciferase, 24 h. actives 0.52% (n = 360,000);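 active = mean inhibition of at least 75% with every replicate also reaching 75%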
# Mdm2-MdmX conf: Mdm2-MdmX complex disruptors, retested hits, confirmation, luminescence, single concentration; shares compounds with Mdm2 MdmX PPI; Mdm2-MdmX binding, luminescent assay; inhibition, % at 8 µM; actives 55% (n = 10,000); AID 489028, 2010; in the data active = inhibition above about 40%
# FLuc counter: full-length luciferase signal inhibition, confirmation, counter-screen for Mdm2/MdmX interaction inhibitor project, cell-based, single concentration, SaOS-2. shares compounds with Mdm2 MdmX PPI. SaOS-2 full-length luciferase counterscreen, luminescence. inhibition, % at 8 µM. actives 77% (n = 6,200). AID 504607, 2011;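 active = mean inhibition at 8 µM reaching about 37%, which flags the compound as non-specific, limit read from the data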;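 note: p53-null SaOS-2 cells with luciferase driven by a doxycycline-inducible promoter; compound on cells about two nights before reading with doxycycline added after day one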
# Gli antag conf: Gli-SUFU pathway antagonists, confirmation, single concentration, luciferase luminescence, Sufu-KO-LIGHT cells; shares compounds with Gli-Sufu antag; actives 40% (n = 2,500); Gli luciferase reporter; inhibition, % at 5 µM; AID 602428, 2012;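 active = mean inhibition at 5 µM reaching about 45%, limit read from the data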
# Gli cytotox: cytotoxicity in Sufu-KO-LIGHT cells, confirmation, cytotoxicity control for Gli-SUFU antagonist project, cell-based, ATP luminescence, single concentration. shares compounds with Gli-Sufu antag. cytotoxicity, % at 5 µM. actives 32% (n = 2,500). AID 651994, 2013;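 active = mean cytotoxicity at 5 µM above about 25%, limit read from the data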;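 note: cells exposed to compound overnight for roughly 16 to 18 hours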
# Wnt3a counter: Wnt3a reporter signal inhibition, confirmation, counter-screen for Gli-SUFU antagonist project, Wnt-LIGHT cells, luminescence, single concentration; shares compounds with Gli-Sufu antag; Wnt3a-driven luciferase reporter; AID 651995, 2013; inhibition, % at 6.25 µM; actives 20% (n = 2,500);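 active = mean inhibition above about 25%, limit read from the data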
# Hits are given with their value; . = inactive; / = no result given.
SMILES,697 NFkB inh,Mdm2 MdmX PPI,Gli-Sufu antag,Jurkat NFkB inh,Shn3 inh set2,Mdm2-MdmX conf,FLuc counter,Gli antag conf,Gli cytotox,Wnt3a counter
CCO[C@H]1OC(C(=O)NCc2nc3ccccc3[nH]2)=C[C@@H](c2ccccc2)[C@@H]1CCCO,.,.,.,.,.,/,/,/,/,/
O=C(NCc1nc2ccccc2[nH]1)C1=C[C@@H](C2CCCCC2)C[C@@H](OCc2ccc(CO)cc2)O1,.,.,.,.,.,/,/,/,/,/
CC1=CC(C)(C)N=C(Nc2nc(C)c3cc(C)cc(C)c3n2)N1,.,.,.,.,.,/,/,.,.,.
O=C(CN1C(=O)NC2(CCCC2)C1=O)N1CCN(c2ccc(C(F)(F)F)cc2[N+](=O)[O-])CC1,/,/,.,/,.,/,/,/,/,/
COc1cccc(CNC(=O)C2CCN(S(=O)(=O)N3CCC4(CC3)OCCO4)CC2)c1,.,.,.,.,.,/,/,/,/,/
CC(=O)Nc1ccc(SCC(=O)c2cc(C)n(-c3ccccc3)c2C)cc1,.,65,.,.,.,79,94,70,.,77
CC(=O)c1cccc(CN2CCC(C(=O)Nc3ccc(Oc4cccnc4)cc3)CC2)c1,.,.,.,.,.,/,/,/,/,/
Cc1nc2ccccc2c2oc(C(=O)N3CCN(c4ccc([N+](=O)[O-])cc4)CC3)cc12,.,86,59,.,.,.,/,.,28,.
CN(C)c1nc(-c2ccccn2)nnc1-c1ccccc1,.,76,66,.,93,.,/,66,.,72
O=C(NC1CCCc2c1cnn2-c1cc(F)cc(F)c1)c1ccncc1 (stereo not given),.,.,.,.,.,/,/,/,/,/
O=C(O)CCCNC(=O)CCCNC(=O)C(c1ccccc1)c1ccccc1,.,.,.,.,.,/,/,.,.,.
CCN(CCCNC(=O)c1cc2c(-c3cccc(OC)c3)nn(C)c2s1)Cc1ccccc1,.,55,59,.,.,.,/,.,.,.
CCNc1c(NS(=O)(=O)c2ccc(F)c(Cl)c2)c(=O)oc2ccccc12,.,.,.,.,.,/,/,/,/,/
CCCCCCc1cc2cc(C(=O)Nc3ccccc3)c(=O)oc2cc1O,.,97,73,.,.,61,57,64,30,79
COc1ccc(-n2nc(C(=O)c3cccs3)cc(-c3nc4ccccc4[nH]3)c2=N)cc1,.,98,98,.,.,49,.,.,.,.
Cc1nnc(SCC(=O)NC(C)(C)C)n1NCc1c(F)cccc1Cl,.,.,.,.,.,/,/,/,/,/
O=C(/C=C/c1ccc(S(=O)(=O)N2CCOCC2)cc1)NCc1ccccc1F,.,.,.,.,.,/,/,.,.,.
O=C1/C(=C/c2ccccc2)SC(=S)N1CCCC(=O)N1CCCCC1CCO (stereo not given),.,85,59,.,.,57,37,.,.,.
COc1ccc(OCC(O)Cn2c(=N)n(Cc3ccccc3)c3ccccc32)cc1 (stereo not given),.,54,.,.,.,43,65,.,31,.
CCN(CC)c1nc(-c2ccccn2)nc(-c2ccccc2)c1C#N,.,59,63,.,.,.,/,.,.,.
